Calls of active or inactive are those of the source. Rule for the calls: active = hit-call score of the fitted dose curve at least 0.9, where 1 is the maximum; inactive = score below 0.9.
What was measured:
[1] = biological target: Bile acid receptor (Homo sapiens) (UniProt Q96RI1); assay: ATG_IR1_CIS: Attagene CIS-FACTORIAL HepG2 Assay for human Nuclear Receptor Subfamily 1 Group H Member 4 (NR1H4), IR1 submotif (AID 2282946); conditions: IR1 reporter transcription, actives raise or lower the signal
Chain of Bile acid receptor (Homo sapiens) (Q96RI1 whole entry, looked up): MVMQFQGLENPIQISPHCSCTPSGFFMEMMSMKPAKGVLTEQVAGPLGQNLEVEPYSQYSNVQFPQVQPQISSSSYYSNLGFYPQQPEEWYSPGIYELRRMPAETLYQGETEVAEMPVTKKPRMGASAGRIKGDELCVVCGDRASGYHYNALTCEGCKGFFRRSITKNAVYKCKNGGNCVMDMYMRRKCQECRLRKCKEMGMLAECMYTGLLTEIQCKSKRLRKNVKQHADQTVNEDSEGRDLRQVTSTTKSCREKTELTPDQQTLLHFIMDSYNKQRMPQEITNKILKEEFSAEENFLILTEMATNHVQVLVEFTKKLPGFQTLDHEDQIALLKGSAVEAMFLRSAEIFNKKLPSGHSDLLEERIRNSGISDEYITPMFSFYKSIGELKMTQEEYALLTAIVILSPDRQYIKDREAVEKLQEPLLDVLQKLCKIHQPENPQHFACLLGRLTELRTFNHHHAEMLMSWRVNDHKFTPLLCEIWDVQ
Method in brief: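 Transient MRTU transfection, HepG2; 24 h dosing; RNA → RT-PCR → 6-FAM primer extension → HpaI digest → capillary electrophoresis fluorescence. Gain/loss of signal fitted relative to DMSO.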

[2] = ATG_GRE_CIS: Attagene CIS-FACTORIAL HepG2 Assay for human Glucocorticoid Response Elements (GRE) (AID 2282947); conditions: HepG2 GRE cis-reporter, Attagene multiplex mRNA; actives raise or lower the signal
Method in brief: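 HepG2 cells transiently transfected with multiple cis-promoter reporter units measure endogenous TF activity; 24 h compound exposure. Reporter mRNA quantified by RT-PCR, FAM labelling, HpaI digestion and capillary electrophoresis; bidirectional fit vs DMSO baseline.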

[3] = ATG_ISRE_CIS: Attagene CIS-FACTORIAL HepG2 Assay for human Interferon Regulatory Factor 1 (IRF1) binding to an Interferon-Stimulated Response Element (ISRE) (AID 2282948); conditions: HepG2 ISRE cis-reporter (Attagene), mRNA transcription readout; actives raise or lower the signal
Method in brief: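 Quantitation relies on labelled RT-PCR fragments separated by capillary electrophoresis. Human HepG2 cells bearing cis-promoter reporter constructs were treated 24 h; DMSO served as baseline for bidirectional fitting.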

[4] = ATG_M_32_CIS: Attagene CIS-FACTORIAL HepG2 Assay for M32 Transcription Factor (Internal Marker) (AID 2282949); conditions: HepG2 Attagene cis-factorial M32 reporter, mRNA; actives raise or lower the signal;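 note: background control marker of the multiplexed CIS panel rather than a real target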
Method in brief: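 Following 24 h chemical exposure of HepG2 cells transiently expressing cis-promoter reporter constructs, reporter transcript levels were determined by RT-PCR with fluorescent labelling and capillary electrophoresis, then fitted bidirectionally against DMSO.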

[5] = ATG_M_06_CIS: Attagene CIS-FACTORIAL HepG2 Assay for M06 Transcription Factor (Internal Marker) (AID 2282950); conditions: HepG2 Attagene CIS-FACTORIAL M06 internal marker reporter; actives raise or lower the signal
Method in brief: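 HepG2 cells transiently transfected with cis-regulated multiple reporter transcription units were exposed to chemical for 24 h; reporter mRNA was quantified by RT-PCR, 6-FAM primer labelling, HpaI digestion and capillary electrophoresis, fitted bidirectionally against DMSO.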

[6] = biological target: Hypoxia-inducible factor 1-alpha (Homo sapiens) (UniProt Q16665); assay: ATG_HIF1a_CIS: Attagene CIS-FACTORIAL HepG2 Assay for human Hypoxia Inducible Factor 1 (HIF1A) (AID 2282951); conditions: HepG2 Attagene cis-factorial HIF1a reporter transcription; actives raise or lower the signal
Chain of Hypoxia-inducible factor 1-alpha (Homo sapiens) (Q16665 whole entry, looked up): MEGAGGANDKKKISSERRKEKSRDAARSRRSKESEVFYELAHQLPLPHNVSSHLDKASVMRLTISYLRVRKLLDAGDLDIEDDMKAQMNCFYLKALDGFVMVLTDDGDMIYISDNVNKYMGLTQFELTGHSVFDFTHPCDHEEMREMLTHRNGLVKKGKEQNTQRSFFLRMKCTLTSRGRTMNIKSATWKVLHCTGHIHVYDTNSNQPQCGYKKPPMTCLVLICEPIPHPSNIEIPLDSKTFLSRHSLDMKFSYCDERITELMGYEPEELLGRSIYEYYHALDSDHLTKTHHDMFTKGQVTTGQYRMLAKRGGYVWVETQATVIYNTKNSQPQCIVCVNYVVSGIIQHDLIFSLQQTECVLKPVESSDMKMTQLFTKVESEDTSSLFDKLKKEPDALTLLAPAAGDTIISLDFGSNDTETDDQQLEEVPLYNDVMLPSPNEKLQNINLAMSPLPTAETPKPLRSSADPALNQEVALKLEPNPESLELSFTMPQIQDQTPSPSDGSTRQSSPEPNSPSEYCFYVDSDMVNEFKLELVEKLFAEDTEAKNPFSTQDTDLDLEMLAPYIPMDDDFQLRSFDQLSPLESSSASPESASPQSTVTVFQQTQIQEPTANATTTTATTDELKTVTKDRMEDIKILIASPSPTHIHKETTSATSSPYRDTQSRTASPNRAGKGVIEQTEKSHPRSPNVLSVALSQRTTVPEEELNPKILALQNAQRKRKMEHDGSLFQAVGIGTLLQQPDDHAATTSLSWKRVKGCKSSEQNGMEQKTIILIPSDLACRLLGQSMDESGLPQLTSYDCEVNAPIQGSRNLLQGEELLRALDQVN
Method in brief: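 RT-PCR/capillary electrophoresis fluorescence readout of reporter transcripts from endogenous-TF-driven cis elements in transfected HepG2 cells, 24 h exposure; activity fitted in both directions against DMSO controls.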

[7] = biological target: Hepatocyte nuclear factor 6 (Homo sapiens) (UniProt Q9UBC0); assay: ATG_HNF6_CIS: Attagene CIS-FACTORIAL HepG2 Assay for human Hepatocyte Nuclear Factor 6 (HNF6) (AID 2282952); conditions: HepG2 Attagene cis-factorial HNF6 reporter transcription; actives raise or lower the signal
Chain of Hepatocyte nuclear factor 6 (Homo sapiens) (Q9UBC0 whole entry, looked up, the tested form may be a part): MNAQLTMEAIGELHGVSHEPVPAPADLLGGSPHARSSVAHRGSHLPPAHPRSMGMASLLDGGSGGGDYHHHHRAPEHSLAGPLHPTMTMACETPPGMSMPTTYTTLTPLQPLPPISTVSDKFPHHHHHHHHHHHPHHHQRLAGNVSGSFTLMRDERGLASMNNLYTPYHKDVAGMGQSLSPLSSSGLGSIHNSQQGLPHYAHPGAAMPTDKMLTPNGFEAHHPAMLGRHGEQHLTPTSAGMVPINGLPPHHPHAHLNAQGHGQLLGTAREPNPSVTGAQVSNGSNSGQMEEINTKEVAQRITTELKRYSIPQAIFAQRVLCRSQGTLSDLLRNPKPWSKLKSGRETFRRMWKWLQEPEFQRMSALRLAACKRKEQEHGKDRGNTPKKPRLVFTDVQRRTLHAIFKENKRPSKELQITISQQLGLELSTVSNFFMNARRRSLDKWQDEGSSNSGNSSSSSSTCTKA
Method in brief: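 Reporter mRNA induction or loss in HepG2 after 24 h exposure; transient cis-MRTU transfection; fragments quantified by capillary electrophoresis; bidirectional analysis, DMSO as negative control.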

[8] = ATG_MRE_CIS: Attagene CIS-FACTORIAL HepG2 Assay for human Metal Responsive Element (MRE) (AID 2282954); conditions: HepG2 MRE cis-reporter transcription, Attagene multiplex; actives raise or lower the signal
Method in brief: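 HepG2 cells transiently transfected with multiple cis-element reporter units measure endogenous MTF1-driven transcription. After 24 h compound exposure, reporter mRNA is quantified by RT-PCR with 6-FAM labelling, HpaI digestion and capillary electrophoresis; bidirectional fits versus DMSO.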

[9] = ATG_PBREM_CIS: Attagene CIS-FACTORIAL HepG2 Assay for human Phenobarbital-responsive Enhancer Module (PBREM) (AID 2282955); conditions: HepG2 PBREM cis-reporter, Attagene multiplexed transcription; actives raise or lower the signal
Method in brief: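 Reporter mRNA read by RT-PCR, 6-FAM primer extension, HpaI digestion and capillary electrophoresis. Transfected HepG2 cells, 24 h compound exposure. Gain or loss of signal fitted bidirectionally relative to DMSO baseline.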

[10] = biological target: Paired box protein Pax-6 (Homo sapiens) (UniProt P26367); assay: ATG_Pax6_CIS: Attagene CIS-FACTORIAL HepG2 Assay for human Paired Box 6 (PAX6) (AID 2282956); conditions: HepG2 CIS-FACTORIAL PAX6 reporter transcription, RNA readout; actives raise or lower the signal
Chain of Paired box protein Pax-6 (Homo sapiens) (P26367 whole entry, looked up): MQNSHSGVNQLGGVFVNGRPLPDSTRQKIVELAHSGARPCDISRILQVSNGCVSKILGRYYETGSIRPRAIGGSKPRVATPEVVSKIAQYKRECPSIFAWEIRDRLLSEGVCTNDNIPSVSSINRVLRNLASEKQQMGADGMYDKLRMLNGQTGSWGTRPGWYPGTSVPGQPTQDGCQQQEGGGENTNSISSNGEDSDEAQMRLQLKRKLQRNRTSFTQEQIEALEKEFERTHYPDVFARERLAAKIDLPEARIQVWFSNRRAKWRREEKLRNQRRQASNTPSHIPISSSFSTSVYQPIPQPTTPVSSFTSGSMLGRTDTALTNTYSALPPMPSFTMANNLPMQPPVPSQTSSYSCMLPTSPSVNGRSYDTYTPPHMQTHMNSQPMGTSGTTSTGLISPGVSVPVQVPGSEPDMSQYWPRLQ
Method in brief: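 After twenty-four hours of chemical exposure, transfected HepG2 cells are harvested for RNA. Cis-promoter reporter transcripts are amplified, fluorescently labelled and sized by capillary electrophoresis, with gain and loss of signal scored against DMSO.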

[11] = ATG_PPRE_CIS: Attagene CIS-FACTORIAL HepG2 Assay for human Peroxisome Proliferator-activated Response Element (PPRE) (AID 2282958); conditions: HepG2 PPRE cis-element reporter, Attagene transcription factor profiling; actives raise or lower the signal
Method in brief: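 Read-out: fluorescent reporter mRNA fragments resolved by capillary electrophoresis after RT-PCR. HepG2 cells carried transiently transfected PPRE-driven cis reporter constructs and were dosed for 24 h; gain or loss of signal fitted relative to DMSO.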

[12] = ATG_RORE_CIS: Attagene CIS-FACTORIAL HepG2 Assay for human RAR-related Orphan Receptor Element (RORE) (AID 2282959); conditions: HepG2 Attagene cis-factorial RORE reporter, mRNA; actives raise or lower the signal
Method in brief: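 Readout: fluorescent reporter mRNA by RT-PCR plus capillary electrophoresis, 24 h after dosing transfected HepG2 cells. Endogenous transcription factor activity on a cis promoter element is measured. Gain or loss of signal fitted against DMSO.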

[13] = ATG_Sox_CIS: Attagene CIS-FACTORIAL HepG2 Assay for human SRY-box transcription factor (SOX) (AID 2282960); conditions: HepG2 Attagene cis-factorial SOX reporter, mRNA; actives raise or lower the signal
Method in brief: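 Read-out: fluorescent RT-PCR products of SOX1-linked reporter transcripts resolved by capillary electrophoresis, fitted bidirectionally against DMSO. Transiently transfected HepG2 cells, 24 h after chemical exposure, endogenous transcription factor activity.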

[14] = biological target: Transcription factor Sp1 (Homo sapiens) (UniProt P08047); assay: ATG_Sp1_CIS: Attagene CIS-FACTORIAL HepG2 Assay for human Specificity Protein 1 (Sp1) (AID 2282961); conditions: HepG2 Sp1 cis-reporter transcription, actives raise or lower the signal
Chain of Transcription factor Sp1 (Homo sapiens) (P08047 whole entry, looked up): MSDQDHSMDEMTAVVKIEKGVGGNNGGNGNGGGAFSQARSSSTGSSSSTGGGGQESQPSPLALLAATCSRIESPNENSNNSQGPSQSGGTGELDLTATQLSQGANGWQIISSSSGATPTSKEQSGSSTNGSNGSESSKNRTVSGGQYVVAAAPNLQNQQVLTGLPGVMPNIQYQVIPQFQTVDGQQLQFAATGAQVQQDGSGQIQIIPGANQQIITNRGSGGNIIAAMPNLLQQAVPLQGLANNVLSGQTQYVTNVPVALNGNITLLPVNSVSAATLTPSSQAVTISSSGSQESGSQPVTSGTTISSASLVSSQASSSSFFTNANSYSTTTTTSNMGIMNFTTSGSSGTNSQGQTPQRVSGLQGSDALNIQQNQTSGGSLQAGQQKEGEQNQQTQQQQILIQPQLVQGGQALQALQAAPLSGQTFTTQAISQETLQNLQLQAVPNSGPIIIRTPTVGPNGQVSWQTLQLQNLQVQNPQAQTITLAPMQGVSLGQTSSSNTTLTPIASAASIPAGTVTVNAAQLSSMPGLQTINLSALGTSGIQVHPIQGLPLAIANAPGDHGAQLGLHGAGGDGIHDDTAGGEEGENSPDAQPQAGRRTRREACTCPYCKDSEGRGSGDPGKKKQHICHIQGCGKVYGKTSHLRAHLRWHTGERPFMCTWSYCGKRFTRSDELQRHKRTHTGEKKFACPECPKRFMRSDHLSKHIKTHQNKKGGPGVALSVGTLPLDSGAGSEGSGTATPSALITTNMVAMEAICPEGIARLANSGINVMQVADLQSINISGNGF
Method in brief: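 Read-out: fluorescence of 6-FAM-labeled, HpaI-digested RT-PCR products separated by capillary electrophoresis. HepG2 cells carried transfected cis-element reporter units and were exposed to chemicals for 24 h; gain or loss of signal fitted relative to DMSO.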

[15] = ATG_SREBP_CIS: Attagene CIS-FACTORIAL HepG2 Assay for human Sterol Regulatory Element Binding (SREBP) (AID 2282962); conditions: HepG2 Attagene cis-factorial SREBP reporter, mRNA; actives raise or lower the signal
Method in brief: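 Twenty-four hours after chemical dosing of transfected HepG2 cultures, reporter RNA was converted to cDNA, amplified, end-labelled with 6-FAM and resolved by capillary electrophoresis. Responses were fitted relative to DMSO.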

[16] = biological target: Signal transducer and activator of transcription 3 (Homo sapiens) (UniProt P40763); assay: ATG_STAT3_CIS: Attagene CIS-FACTORIAL HepG2 Assay for human Signal Transducer and Activator of Transcription 3 (STAT3) (AID 2282963); conditions: HepG2, Attagene cis-factorial STAT3 reporter transcription; actives raise or lower the signal
Chain of Signal transducer and activator of transcription 3 (Homo sapiens) (P40763 whole entry, looked up): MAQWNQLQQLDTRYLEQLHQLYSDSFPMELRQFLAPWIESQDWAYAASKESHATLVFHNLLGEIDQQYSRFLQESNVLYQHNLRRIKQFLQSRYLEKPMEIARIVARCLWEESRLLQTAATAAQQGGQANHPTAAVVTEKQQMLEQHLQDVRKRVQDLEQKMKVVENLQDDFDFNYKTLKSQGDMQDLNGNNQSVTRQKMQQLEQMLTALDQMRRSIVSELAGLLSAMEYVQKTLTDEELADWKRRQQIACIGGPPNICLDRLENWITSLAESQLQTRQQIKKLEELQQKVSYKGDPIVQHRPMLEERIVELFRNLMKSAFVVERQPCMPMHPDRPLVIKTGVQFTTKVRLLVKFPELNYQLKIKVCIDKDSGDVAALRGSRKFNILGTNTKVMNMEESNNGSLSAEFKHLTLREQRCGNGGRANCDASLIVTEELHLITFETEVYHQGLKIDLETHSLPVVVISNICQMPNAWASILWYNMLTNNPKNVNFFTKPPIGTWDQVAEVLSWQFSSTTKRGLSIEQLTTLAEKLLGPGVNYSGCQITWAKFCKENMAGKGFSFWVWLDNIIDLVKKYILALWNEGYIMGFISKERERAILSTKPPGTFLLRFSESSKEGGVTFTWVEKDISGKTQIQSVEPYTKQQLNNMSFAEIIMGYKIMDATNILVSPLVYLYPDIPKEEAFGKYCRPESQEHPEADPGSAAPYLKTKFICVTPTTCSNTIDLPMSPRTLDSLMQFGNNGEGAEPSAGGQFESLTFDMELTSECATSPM
Method in brief: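 HepG2 cells transiently transfected with cis-element-driven multiple reporter transcription units; after 24 h chemical exposure, reporter mRNA measured by RT-PCR, 6-FAM primer-extension labelling, HpaI digestion and capillary electrophoresis. Bidirectional fitting versus DMSO baseline.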

[17] = ATG_TA_CIS: Attagene CIS-FACTORIAL HepG2 Assay for human TA Basal Promoter (AID 2282964); conditions: HepG2 Attagene CIS-factorial TA basal promoter reporter; actives raise or lower the signal
Method in brief: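 HepG2 cells transiently transfected with multiplexed cis-promoter reporter units, dosed 24 h. Reporter mRNA measured by RT-PCR, 6-FAM labelling, HpaI digestion and capillary electrophoresis; bidirectional fit versus DMSO baseline, serving as background control.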

[18] = ATG_TCF_b_cat_CIS: Attagene CIS-FACTORIAL HepG2 Assay for human T-Cell-Factor with beta-catenin (TCF/b-cat) (AID 2282965); conditions: HepG2 TCF/beta-catenin cis-reporter transcription, actives raise or lower the signal
Method in brief: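 HepG2 cells transiently transfected with multiple cis-promoter-regulated reporter transcription units, so endogenous transcription factor activity is measured. Reporter mRNA read 24 hours after dosing by RT-PCR, fluorescent labelling and capillary electrophoresis; bidirectional fitting against DMSO.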

[19] = ATG_PXRE_CIS: Attagene CIS-FACTORIAL HepG2 Assay for human Pregnane X Receptor Element (PXRE) (AID 2282957); conditions: HepG2 Attagene CIS-FACTORIAL PXRE reporter, mRNA; actives raise or lower the signal
Method in brief: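 Transiently transfected HepG2 cells were dosed and incubated for 24 h. RNA was then isolated, DNase-treated, reverse-transcribed and reporter sequences amplified. Labeled, HpaI-digested fragments were quantified by capillary electrophoresis against DMSO.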

## CC(=O)O[C@]1(C(C)=O)CC[C@H]2[C@@H]3C[C@H](C)C4=CC(=O)CC[C@]4(C)[C@H]3CC[C@@]21C
[1]
  outcome: inactive
[2]
  outcome: inactive
[3]
  AC50: 67.1 µM (active)
[4]
  outcome: inactive
[5]
  outcome: inactive
[6]
  outcome: inactive
[7]
  outcome: inactive
[8]
  AC50: 49.9 µM (active)
[9]
  outcome: inactive
[10]
  outcome: inactive
[11]
  outcome: inactive
[12]
  AC50: 11.2 µM (active)
[13]
  outcome: inactive
[14]
  outcome: inactive
[15]
  outcome: inactive
[16]
  outcome: inactive
[17]
  AC50: 42.4 µM (active)
[18]
  outcome: inactive

## CC(C)=CCC[C@H](C)CC=O
[1]
  outcome: inactive
[2]
  outcome: inactive
[3]
  outcome: inactive
[4]
  outcome: inactive
[5]
  outcome: inactive
[7]
  outcome: inactive
[8]
  outcome: inactive
[10]
  outcome: inactive
[19]
  AC50: 45.3 µM (active)
[12]
  outcome: inactive
[13]
  outcome: inactive
[14]
  outcome: inactive
[15]
  outcome: inactive
[16]
  outcome: inactive
[17]
  outcome: inactive
[18]
  outcome: inactive

## O=C(Nc1ccccc1)c1cc([N+](=O)[O-])ccc1Cl
[1]
  outcome: inactive
[2]
  outcome: inactive
[3]
  AC50: 38.3 µM (active)
[5]
  outcome: inactive
[6]
  AC50: 24.1 µM (active)
[9]
  outcome: inactive
[10]
  AC50: 32.8 µM (active)
[19]
  AC50: 2.97 µM (active)
[11]
  outcome: inactive
[12]
  outcome: inactive
[13]
  AC50: 40.5 µM (active)
[14]
  outcome: inactive
[17]
  outcome: inactive
[18]
  outcome: inactive

## CCCC(=O)c1cc(O)c(O)cc1O
[1]
  outcome: inactive
[2]
  outcome: inactive
[3]
  outcome: inactive
[5]
  outcome: inactive
[6]
  outcome: inactive
[7]
  outcome: inactive
[8]
  outcome: inactive
[9]
  outcome: inactive
[10]
  outcome: inactive
[19]
  outcome: inactive
[12]
  outcome: inactive
[13]
  outcome: inactive
[14]
  outcome: inactive
[15]
  outcome: inactive
[16]
  outcome: inactive
[17]
  outcome: inactive
[18]
  outcome: inactive

Source: PubChem BioAssay (EPA / NIEHS)
